Assay results reported in PubChem BioAssay AID463229 (Broad Institute, 2010).
Hit rate of the full screen: of about 2,300 compounds, about 2,100 (91%) were called active.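 The calls were made as follows: active = compounds raising the signal whose fitted half-maximal concentration is at or below their top tested dose (cut at about 25 µM in these data); inconclusive = flat fit at 30 to 70% activity, or a poor fit; inactive = the rest.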 So high a share suggests a set chosen from earlier hits. A selection follows. Where a call stands in place of a potency, no number is given. Potency and affinity values are given separately.

Assay: ATP level change in INS-1E without cytokines, dose response, counter-screen for beta-cell apoptosis protection project, INS-1E rat cells, ATP luminescence, cherry pick (AID 463229)
Settings: INS-1E rat beta cells, no cytokines, CellTiter-Glo ATP, 48 h; series mostly up to 26 µM
With `CCOc1ccc(/C=N/Nc2ccc(Cl)nn2)c(O)c1` the outcome was “inactive”. In the case of `Cc1cc(C)nc(OC(=O)c2ccc(Cl)cc2Cl)n1`, the outcome is reported as “inactive”. For `Cc1ccc(C(=O)O/N=C/c2c(N3CCOCC3)n(C)c3ccccc23)cc1`, the outcome was “inactive”. With `Cc1ccc2c(C)ccc(O)c2n1` the outcome was “inactive”. In the case of `CCCNC(=O)c1c(N)n(-c2cccc(OC)c2)c2nc3ccccc3nc12`, the outcome is reported as “inactive”. With `CC(=O)Nc1ccc(C2=CC(=O)C[C@H](c3ccc4c(c3)OCO4)C2)cc1` the outcome was “inactive”. For `FC(F)(F)c1ccccc1NC(=S)N1CCc2ccccc2C1`, the outcome was “inactive”. In the case of `Fc1ccc(Oc2nc(-c3ccccn3)nc3ccccc23)cc1`, the outcome is reported as “inactive”. For `O=C(CCCN1C(=O)/C(=C/c2ccccc2)SC1=S)NCCCn1ccnc1`, the outcome was “inactive”. In the case of `O=[N+]([O-])c1ccc(/C=N/Nc2ccnc3cc(Cl)ccc23)o1`, the outcome is reported as “inactive”. For `CC1(C(=O)OCC(=O)N2c3ccccc3Sc3ccccc32)CC1(Cl)Cl` (stereo unspecified), the outcome was “inactive”. For `Nc1ccc2nn(-c3cccc4ccccc34)nc2c1`, the outcome was “inactive”. For `CC(=O)Cc1cc(O)c2ccccc2c1OC(=O)c1ccc(Br)cc1`, the outcome was “inactive”. In the case of `Cc1cc2cc(CN3C(=O)c4ccccc4C3=O)ccc2n1C`, the outcome is reported as “inactive”. With `Cc1ccc(NC(=O)c2c(-c3c(F)cccc3Cl)noc2C)cc1F` the outcome was “inactive”. For `CC(C)(C)c1cc[n+](C2=C([O-])c3ccccc3C(=O)/C2=N\S(=O)(=O)c2ccccc2)cc1`, the outcome was “inactive”. For `O=C1/C(=N\S(=O)(=O)c2cccs2)C([n+]2ccc(CCCc3ccccc3)cc2)=C([O-])c2ccccc21`, the outcome was “inactive”. With `Cc1ccccc1Nc1c(-c2ccccn2)nc2c(C)cccn12` the outcome was “inactive”. With `COc1cc(NC2CCCCC2O)c2nc(-c3ccc(Cl)cc3)ccc2c1` (stereo unspecified) the outcome was “inactive”. With `COc1ccc(NC(=O)CN(C)C(=O)/C=C/c2ccc(S(=O)(=O)N3CCCCCC3)cc2)cc1` the outcome was “inactive”. In the case of `CC(C)C[C@H]1CN=C(Nc2ccccc2)N1CCC(C)c1ccccc1` (stereo partly specified), the outcome is reported as “inactive”. With `CCC(CC)C(=O)c1c[nH]c(C(=O)NCc2ccccn2)c1` the outcome was “inactive”. For `Cc1ccc(C)c(NS(=O)(=O)c2ccc(OCC(=O)NCc3cccnc3)cc2)c1`, the outcome was “inactive”. For `O=C(Cc1ccc([N+](=O)[O-])cc1)Nc1cccnc1`, the outcome was “inactive”. In the case of `O=C(NNC(=O)c1ccccc1OCc1ccccc1)c1ccccc1O`, the outcome is reported as “inactive”. For `C/C(=N\NC(N)=S)c1ccncc1`, the outcome was “inactive”. With `C/C(Cn1nnc([N+](=O)[O-])n1)=N\NC(=O)c1ccccc1Cl` the outcome was “inactive”. With `Clc1ccc(SCc2cc(N3CCOCC3)nc(-c3ccccn3)n2)cc1` the outcome was “inactive”. With `CCN(CC)C(=O)C1CCCN(C(=S)Nc2cccc3ccccc23)C1` (stereo unspecified) the outcome was “inactive”. With `CC(C)(C)C(=O)NC(Nc1cccc2cccnc12)C(Cl)(Cl)Cl` (stereo unspecified) the outcome was “inactive”. For `CCCOc1ccc2c3c(c(=O)oc2c1OCCC)CCCC3`, the outcome was “inactive”. With `COc1ccc(/C=N/N2CCN(Cc3ccccc3)CC2)cc1` the outcome was “inactive”. In the case of `C/C(=N\Nc1nc(C)cc(-c2ccccc2)n1)c1ccc(F)cc1`, the outcome is reported as “inactive”. For `C/C(=N\Nc1nc(C)cc(-c2ccccc2)n1)c1ccccc1`, the outcome was “inactive”. With `C=CC[C@@H](CC(=O)N(CCO)Cc1ccccc1)C(=O)N[C@H](COC(=O)[C@@H](CC=C)CC(=O)OC(C)(C)C)c1ccccc1` the outcome was “inactive”. With `Cc1cc(C)n(-c2nc(NC(C)(C)C)nc(NC(C)(C)C)n2)n1` the outcome was “inactive”. In the case of `NNC(=S)Nc1ccc(OC(F)(F)F)cc1`, the outcome is reported as “inactive”. With `COC(=O)c1sccc1S(=O)(=O)Nc1ccc(N2CCCCC2)cc1` the outcome was “inactive”. For `COc1ccc(NC(=O)N(C)C[C@H]2Oc3c(NS(=O)(=O)c4ccc(F)cc4)cccc3C(=O)N([C@H](C)CO)C[C@@H]2C)cc1`, the outcome was “inactive”. For `c1ccc(-c2nnc(CSc3ccc4c(c3)OCCO4)o2)cc1`, the outcome was “inactive”. For `Fc1cccc(Cl)c1-c1nnc2ccc3ccccc3n12`, the outcome was “inactive”. With `Nc1ccc(Nc2ccccc2)cc1` the outcome was “inactive”. For `Cc1ccc(S(=O)(=O)Nc2ccc(C(OC(=O)c3ccccc3[N+](=O)[O-])(C(F)(F)F)C(F)(F)F)cc2)cc1`, the outcome was “inactive”. For `CCN(CC)S(=O)(=O)c1cccc(NC(=O)c2cc(-c3cccs3)nn2-c2ccccc2)c1`, the outcome was “inactive”. For `c1ccc(N2CCN(CC3CCCCC3)CC2)cc1`, the outcome was “inactive”. With `CCCCOC(=O)c1ccc(NC(c2ccc(C)cc2)P(=O)(OC)OC)cc1` (stereo unspecified) the outcome was “inactive”. With `Cc1ccc(C2CC(c3cccc(C)c3)n3nc(N)nc3N2)cc1` (stereo unspecified) the outcome was “inactive”. For `COc1ccc(C2CC(c3cccc(C)c3)n3nc(N)nc3N2)cc1` (stereo unspecified), the outcome was “inactive”. For `CCOC(=O)CSc1nc2c(c(=O)[nH]1)C(C)(CC)Cc1ccccc1-2` (stereo unspecified), the outcome was “inactive”. In the case of `O=C(O)c1ccc(/C=C2\SC(=S)N(Nc3ccccc3)C2=O)cc1`, the outcome is reported as “inactive”. In the case of `CN1N=C(C(C)(C)C)CSC1=Nc1ccccc1`, the outcome is reported as “inactive”. With `CC(=O)c1c(C)n(CC(=O)NCc2ccco2)c2ccccc12` the outcome was “inactive”. With `Cc1ccc(N2C(=O)CSC2c2cccnc2)c(Cl)c1` (stereo unspecified) the outcome was “inactive”. For `CN(C)c1ccc(NC(=S)NC23CC4CC(CC(C4)C2)C3)cc1`, the outcome was “inactive”. With `COc1ccccc1NS(=O)(=O)c1cccc(NC(=O)c2[nH]c(C)c(C(C)=O)c2C)c1` the outcome was “inactive”. With `O=C(CC1CC2CCC1C2)NCCc1ccc(Cl)cc1` (stereo unspecified) the outcome was “inactive”. For `CNC(=S)N(Cc1cccs1)Cc1cc2cc(OC)c(OC)cc2[nH]c1=O`, the outcome was “inactive”. In the case of `CCN(CC)c1ccc(N=Cc2ccccc2[N+](=O)[O-])cc1`, the outcome is reported as “inactive”. With `CC1CC(=O)N(c2ccc(Br)cc2)C(=O)C1` the outcome was “inactive”. In the case of `Cn1cccc1/C=N/NC(=O)Cc1cccs1`, the outcome is reported as “inactive”. With `CCOC(=O)c1sc(SC)c2c1CCC/C2=N/OC` the outcome was “inactive”. For `COc1cnc(-c2ccccn2)nc1N(C)c1ccccc1`, the outcome was “inactive”. In the case of `O=C(CCCCC(=O)Nc1ccc(F)cc1F)Nc1ccc(F)cc1F`, the outcome is reported as “inactive”. For `C/C(=N\Nc1nc(-c2ccccn2)nc2ccccc12)c1ccc(F)cc1`, the outcome was “inactive”. In the case of `O=C(c1ccc(F)c(S(=O)(=O)N2CCOCC2)c1)N1CCN(c2ccc(F)cc2)CC1`, the outcome is reported as “inactive”. For `CC1=C(C(=O)OCCNC(=O)c2ccccc2O)C(c2ccccc2[N+](=O)[O-])C(C(=O)OCC2CCCO2)=C(C)N1` (stereo unspecified), the outcome was “inactive”. In the case of `COc1ccc(CN(C)C(=O)c2ccc(NS(=O)(=O)c3ccc(F)cc3)cc2)c(OC)c1OC`, the outcome is reported as “inactive”. In the case of `CC[C@@H]1C/C=C\Cc2ccccc2[C@H](C(=O)C[C@@H](O)CC(C)=O)OC1=O`, the outcome is reported as “inactive”. For `N#Cc1ccc(-c2csc(NNC(=O)c3ccccc3)n2)cc1`, the outcome was “inactive”. In the case of `CCn1c(=O)c(C(=O)Nc2ccccn2)c(O)c2ccccc21`, the outcome is reported as “inactive”. In the case of `COc1ccc(CN2CCN(CCSc3ccc(C)cc3)CC2)c(OC)c1OC`, the outcome is reported as “inactive”. With `CCOC(=O)C1(Cc2cccc(Cl)c2)CCCN(C(=O)c2ccc(COC)s2)C1` (stereo unspecified) the outcome was “inactive”. For `CN(C)CCCNc1cc(C(C)(C)C)nc2c(-c3ccccc3)cnn12`, the outcome was “inactive”. With `Cc1ccc2c(c1)Sc1c(ccc3ccccc13)N2` the outcome was “inactive”. In the case of `COc1ccc(C(=O)c2c(C)c3ccccc3n2CC(O)CNC(C)C)cc1` (stereo unspecified), the outcome is reported as “inactive”. With `COc1ccc(S(=O)(=O)Nc2ccc(O)c3ccccc23)cc1` the outcome was “inactive”. In the case of `CN(Cc1ccccc1)C(=O)c1nc2ccccn2c1CN1CCCC1c1nccs1` (stereo unspecified), the outcome is reported as “inactive”. With `CCn1c(=O)c([N+](=O)[O-])c(N2CCN(Cc3ccc4c(c3)OCO4)CC2)c2ccccc21` the outcome was “inactive”. For `Cc1occc1C(=O)N1CCCC(N2CCN(c3cccc(C(F)(F)F)c3)CC2)C1` (stereo unspecified), the outcome was “inactive”. For `O=C(C(Sc1ccccc1)c1ccccc1)N1CCN(c2ccccc2F)CC1` (stereo unspecified), the outcome was “inactive”. With `COc1ccc(N2CC(C(=O)N3CCN(c4ccccc4F)CC3)CC2=O)cc1` (stereo unspecified) the outcome was “inactive”. With `CC#CC[N+](C)(C)CCCCCCCC` the outcome was “inactive”. In the case of `OCCN1CCN(C2Cc3cc(Cl)ccc3Sc3ccc(Cl)cc32)CC1` (stereo unspecified) (tested in a mixture with another compound), the outcome is reported as “inactive”. In the case of `O=[N+]([O-])c1cccc(/C=N/n2cnnc2)c1`, the outcome is reported as “inactive”. For `CC(C)NC(=S)NC(c1ccccc1)(c1ccccc1)c1ccccc1`, the outcome was “inactive”. In the case of `CC1CCN(C(=O)CCNS(=O)(=O)c2ccc(Br)cc2)CC1`, the outcome is reported as “inactive”. For `COc1ccc(Br)cc1CN(C)CC(=O)NCc1ccc(F)cc1`, the outcome was “inactive”. In the case of `Cc1nn(-c2ccccc2)c(C)c1NC(=O)COc1ccc(Br)cc1Cl`, the outcome is reported as “inactive”. For `CCSC1=NCCN1C(=O)C(C)(C)Oc1ccc(Cl)cc1`, the outcome was “inactive”. With `Cc1cccc(C)c1NC(=O)CNC(=O)c1c(C)nn(C)c1Cl` the outcome was “inactive”. In the case of `Cc1cccc(NC(=S)Nc2ccc3cn[nH]c3c2)c1`, the outcome is reported as “inactive”. In the case of `Cc1ccc(O)c(/C=N/NC(=O)c2[nH]ncc2Br)c1`, the outcome is reported as “inactive”. With `NC(=S)N/N=C/c1c(O)ccc2ccccc12` the outcome was “inactive”. With `COc1ccc(N(C)S(=O)(=O)c2cccc(C(=O)Nc3nc(C)c(C(C)=O)s3)c2)cc1` the outcome was “inactive”. In the case of `O=C(c1ccco1)c1coc2c1cc(O)c1ccccc12`, the outcome is reported as “inactive”. For `Cc1ccc2c(C)nc(Nc3nc(CSc4nc5ccccc5[nH]4)cc(=O)[nH]3)nc2c1`, the outcome was “inactive”. With `Cc1ccc(C(=O)N/C(=C\c2ccc(-c3ccccc3[N+](=O)[O-])o2)C(=O)NCCCN2CCOCC2)cc1` the outcome was “inactive”. For `C=CCN1C(=O)N/C(=C/c2ccc(N3CCOCC3)o2)C1=O`, the outcome was “inactive”. With `C[C@H](CO)N1C[C@H](C)[C@@H](CN(C)C(=O)NC2CCCCC2)Oc2c(NC(=O)Nc3ccc(C(F)(F)F)cc3)cccc2C1=O` the outcome was “inactive”. With `COc1ccc(S(=O)(=O)N2CCNCC2)cc1OC` the outcome was “inactive”. In the case of `CCOC(=O)C(NCCc1ccc(F)cc1)(NC(=O)CC)C(F)(F)F` (stereo unspecified), the outcome is reported as “inactive”. With `Cc1cc(C)cc(OCCCn2ccnc2)c1` the outcome was “inactive”. With `O=c1[nH]c(NCCCO)nc2c1C1(CCCC1)Cc1ccccc1-2` the outcome was “inactive”. With `Nc1ccc(Nc2ccc([N+](=O)[O-])cc2[N+](=O)[O-])cc1` the outcome was “inactive”. For `COc1ccccc1NCC(=O)N/N=C/c1c(O)ccc2ccccc12`, the outcome was “inactive”. For `C/C(N)=C(/C#N)C(=O)COC(=O)c1cc(-c2ccc(C)cc2)nc2ccccc12`, the outcome was “inactive”.
